PubChem BioAssay AID1159580 (chemical genetic matrix, 2015)
“And” between values parts separate entries of the source, which are not always exact repeats. Equal entries are not always repeated. Among all 5,500 compounds or so, about 2,000 (36%) were called active. About 18% were inconclusive and are not listed. Cut-off read from the data, not from the text of the source: active = normalized growth mostly below about 0.91 (no sharp cut-off); inconclusive = no clear call, values can overlap the other calls; inactive = mostly above about 0.92. The list shows a part of the results.

Assay: chemical genetic growth profiling, strain panel (AID 1159580);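 note: tested at 20 µM; growth read once vehicle control cultures reached saturation at 30 °C; 1 = growth at the plate median or of vehicle wells; lower values mean less growth of the strain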
Settings: S. cerevisiae deletion strains, growth OD

Measured: normalized growth

CO/N=C(\C(=O)N[C@@H]1C(=O)N2C(C(=O)O)=C(COC(C)=O)CS[C@H]12)c1csc(N)n1
inactive: locus YAL021C, strain ccr4, hits give low values 0.961 | locus YAL026C, strain drs2, hits give low values 0.983 | locus YAL030W, strain snc1, hits give low values 0.983 | locus YBL061C, strain skt5, hits give low values 0.993 | locus YBR009C, strain hhf1, hits give low values 0.973 | locus YBR021W, strain FUR4, hits give low values 1 | locus YBR023C, strain chs3, hits give low values 1.02 | locus YBR171W, strain sec66, hits give low values 0.993 | locus YBR229C, strain ROT2, hits give low values 0.954 | locus YBR231C, strain swc5, hits give low values 0.975 | locus YBR279W, strain paf1, hits give low values 1 | locus YCL011C, strain gbp2, hits give low values 0.954 | locus YCL016C, strain dcc1, hits give low values 0.961 | locus YCL029C, strain bik1, hits give low values 0.998 | locus YCL061C, strain MRC1, hits give low values 0.964 | locus YCL069W, strain vba3, hits give low values 0.995 | locus YCR088W, strain abp1, hits give low values 0.985 | locus YDL005C, strain med2, hits give low values 0.992 | locus YDL035C, strain GPR1, hits give low values 0.959 | locus YDL040C, strain nat1, hits give low values 0.989 | locus YDL074C, strain BRE1, hits give low values 1.02 | locus YDL101C, strain DUN1, hits give low values 0.99 | locus YDL185W, strain tfp1, hits give low values 0.965 | locus YDL192W, strain arf1, hits give low values 0.982 | locus YDR001C, strain nth1, hits give low values 0.976 | locus YDR069C, strain doa4, hits give low values 0.996 | locus YDR101C, strain arx1, hits give low values 0.975 | locus YDR137W, strain rgp1, hits give low values 0.938 | locus YDR159W, strain sac3, hits give low values 0.985 | locus YDR162C, strain NBP2, hits give low values 0.954 | locus YDR195W, strain ref2 0.989 | locus YDR297W, strain sur2, hits give low values 0.986 | locus YDR318W, strain mcm21, hits give low values 0.996 | locus YDR334W, strain swr1, hits give low values 0.976 | locus YDR335W, strain msn5, hits give low values 0.992 | locus YDR388W, hits give low values 0.992 | locus YDR392W, strain spt3, hits give low values 0.896 | locus YDR502C, strain sam2, hits give low values 1 | locus YEL003W, strain gim4, hits give low values 1.02 | locus YEL037C, strain rad23, hits give low values 0.991 | locus YEL061C, strain CIN8 (second series), hits give low values 0.989 | locus YEL061C, strain CIN8, hits give low values 0.995 | locus YER015W, strain faa2, hits give low values 0.979 | locus YER016W, strain bim1, hits give low values 0.99 | locus YER110C, hits give low values 0.992 | locus YER111C, strain swi4, hits give low values 1 | locus YER155C, strain BEM2 (second series), hits give low values 0.965 | locus YER155C, strain BEM2, hits give low values 1 | locus YER167W, strain BCK2, hits give low values 1.02 | locus YFR010W, strain ubp6, hits give low values 0.97 | locus YGL078C, strain dbp3, hits give low values 0.998 | locus YGL086W, strain mad1, hits give low values 0.984 | locus YGL167C, strain pmr1, hits give low values 1.01 | locus YGL173C, strain kem1, hits give low values 1.01 | locus YGL227W, strain vid30, hits give low values 0.993 | locus YGL240W, strain doc1, hits give low values 0.996 | locus YGL248W, strain PDE1, hits give low values 1.02 | locus YGL253W, strain hxk2, hits give low values 1 | locus YGR135W, strain pre9, hits give low values 1.05 | locus YGR229C, strain SMI1, hits give low values 0.979 | locus YGR252W, strain gcn5, hits give low values 1.05 | locus YHR013C, strain ard1, hits give low values 0.94 | locus YHR027C, strain rpn1, hits give low values 0.987 | locus YHR030C, strain SLT2, hits give low values 0.988 and 1.01 | locus YHR079C, strain IRE1 (second series), hits give low values 0.998 | locus YHR079C, strain IRE1, hits give low values 0.992 | locus YHR094C, strain hxt1, hits give low values 0.994 | locus YHR129C, strain ARP1, hits give low values 0.99 | locus YHR142W, strain chs7, hits give low values 0.993 | locus YHR200W, strain rpn10, hits give low values 0.981 | locus YIL066C, strain RNR3, hits give low values 0.976 | locus YIL073C, strain SPO22, hits give low values 1.06 | locus YIL125W, strain kgd1, hits give low values 0.986 | locus YIR030C, strain dcg1, hits give low values 0.996 | locus YJL092W, strain hpr5, hits give low values 0.974 | locus YJL095W, strain BCK1 (second series), hits give low values 0.97 | locus YJL095W, strain BCK1, hits give low values 1.06 and 0.972 | locus YJL115W, strain asf1, hits give low values 0.968 | locus YJL129C, strain trk1, hits give low values 0.989 | locus YJL134W, strain LCB3, hits give low values 0.989 | locus YJL154C, strain vps35, hits give low values 0.968 | locus YJL164C, strain tpk1, hits give low values 0.975 | locus YJL166W, strain qcr8, hits give low values 1.01 | locus YJL168C, strain set2, hits give low values 0.991 | locus YJL187C, strain SWE1 (second series), hits give low values 1.01 | locus YJL187C, strain SWE1, hits give low values 0.984 | locus YJR043C, strain POL32, hits give low values 0.958 | locus YJR066W, strain TOR1, hits give low values 0.983 | locus YKL009W, strain mrt4, hits give low values 1.03 | locus YKL068W, hits give low values 0.986 | locus YKL085W, strain MDH1 (second series), hits give low values 0.994 | locus YKL085W, strain MDH1, hits give low values 0.994 | locus YKL160W, strain elf1, hits give low values 1.02 | locus YKL190W, strain CNB1, hits give low values 1 | locus YKR001C, strain vps1, hits give low values 0.992 | locus YKR026C, strain gcn3, hits give low values 0.964 | locus YKR091W, strain srl3, hits give low values 0.962 | locus YLL001W, strain dnm1, hits give low values 1.01 | locus YLL026W, hits give low values 0.996 | locus YLL041C, strain sdh2, hits give low values 1 | locus YLR027C, strain aat2, hits give low values 0.977 | locus YLR039C, strain RIC1, hits give low values 0.993 | locus YLR058C, strain SHM2, hits give low values 0.986 | locus YLR102C, strain apc9, hits give low values 0.997 | locus YLR113W, strain HOG1, hits give low values 0.99 | locus YLR221C, strain rsa3, hits give low values 1 | locus YLR258W, strain gsy2, hits give low values 0.974 | locus YLR262C, strain YPT6 (second series), hits give low values 1 | locus YLR262C, strain YPT6, hits give low values 0.954 | locus YLR268W, strain sec22, hits give low values 0.973 | locus YLR320W, strain mms22, hits give low values 0.96 | locus YLR330W, strain CHS5, hits give low values 0.988 | locus YLR342W, strain FKS1 (second series), hits give low values 0.995 | locus YLR342W, strain FKS1, hits give low values 0.994 | locus YLR357W, strain rsc2, hits give low values 1.03 | locus YLR370C, strain arc18, hits give low values 0.994 | locus YLR371W, strain rom2, hits give low values 0.994 | locus YLR384C, strain iki3, hits give low values 0.983 | locus YLR418C, strain cdc73, hits give low values 1.01 | locus YML016C, strain PPZ1, hits give low values 0.993 | locus YML032C, strain rad52, hits give low values 0.993 | locus YML120C, strain ndi1, hits give low values 0.989 | locus YML124C, strain tub3, hits give low values 0.993 | locus YMR058W, strain fet3, hits give low values 0.99 | locus YMR078C, strain ctf18, hits give low values 0.98 | locus YMR125W, strain sto1, hits give low values 1.02 | locus YMR129W, hits give low values 0.968 | locus YMR205C, strain PFK2, hits give low values 1 | locus YMR223W, strain ubp8, hits give low values 1.03 | locus YMR231W, strain pep5, hits give low values 0.999 | locus YMR307W, strain GAS1, hits give low values 1 | locus YNL067W, strain RPL9B, hits give low values 1.01 | locus YNL071W, strain lat1, hits give low values 0.989 | locus YNL128W, strain TEP1, hits give low values 0.996 | locus YNL183C, strain NPR1, hits give low values 0.91 | locus YNL209W, strain ssb2, hits give low values 0.99 | locus YNL233W, strain BNI4, hits give low values 1.03 | locus YNL248C, strain rpa49, hits give low values 0.977 | locus YNL250W, strain rad50, hits give low values 1.01 | locus YNL271C, strain bni1, hits give low values 1.01 | locus YNL298W, strain CLA4, hits give low values 0.989 | locus YNL307C, strain MCK1, hits give low values 0.994 | locus YNL322C, strain KRE1 (second series), hits give low values 0.971 | locus YNL322C, strain KRE1, hits give low values 1 | locus YNR049C, strain mso1, hits give low values 0.981 | locus YNR052C, strain pop2, hits give low values 0.992 | locus YOL006C, strain TOP1, hits give low values 1.15 | locus YOL012C, strain htz1 0.969 | locus YOL147C, strain pex11, hits give low values 1 | locus YOR001W, strain rrp6, hits give low values 1.01 | locus YOR061W, strain CKA2, hits give low values 0.976 | locus YOR069W, strain VPS5, hits give low values 0.988 | locus YOR070C, strain gyp1, hits give low values 0.995 | locus YOR080W, strain dia2, hits give low values 0.992 | locus YOR083W, strain WHI5, hits give low values 1.02 | locus YOR106W, strain vam3, hits give low values 0.997 | locus YOR136W, strain idh2, hits give low values 0.984 | locus YOR144C, strain elg1, hits give low values 0.99 | locus YOR184W, strain ser1, hits give low values 0.986 | locus YOR231W, strain MKK1, hits give low values 0.971 | locus YOR265W, strain rbl2, hits give low values 0.99 | locus YOR270C, strain vph1, hits give low values 1.05 | locus YOR290C, strain snf2, hits give low values 0.946 | locus YOR316C, strain cot1, hits give low values 0.984 | locus YPL051W, strain arl3, hits give low values 1.01 | locus YPL055C, strain LGE1, hits give low values 1.01 | locus YPL078C, strain atp4, hits give low values 0.968 | locus YPL106C, strain sse1, hits give low values 0.963 | locus YPL240C, strain hsp82, hits give low values 1.01 | locus YPL256C, strain CLN2, hits give low values 1 | locus YPR119W, strain clb2, hits give low values 0.991 | locus YPR141C, strain kar3, hits give low values 0.992 | locus YPR163C, strain tif3, hits give low values 0.988 | locus YPR167C, strain met16, hits give low values 0.998 | strain wtn01, hits give low values 0.999
